Consider 8 compounds from PubChem BioAssay (Tox21).

Assay [1] is described as follows: qHTS assay to identify small molecule agonists of the hypoxia (HIF-1) signaling pathway - cell viability counter screen (AID 1224844; calls by dose curve; note: nearly all actives have a fitted effect of over 50% in size). In outline: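 Same wells as the HIF-1 reporter screen; ME-180 cells carrying HRE-bla, 17 hr treatment at 37C; CellTiter-Glo luminescence read after 30 min at room temperature.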
Assay [2] is described as follows: qHTS assay to identify small molecule agonists of H2AX (AID 1224845; active = well fitted activation curve with a large enough effect in the signal ratio in the repeat runs, not every such curve was filed as active; the % refers to the signal ratio). In outline: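 Phospho-H2AX Ser139 measured by HTRF (ex 320 nm; em 665 and 620 nm) after 24 hr antibody incubation. Compounds, 15 concentrations, 0.76% DMSO, were applied to CHO-K1 cells for 3hr at 37C before lysis.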
A short description of assay [3]: qHTS assay to identify small molecule agonists of the hypoxia (HIF-1) signaling pathway (AID 1224846; active = well fitted activation curve with a large enough effect in the signal ratio in the repeat runs, not every such curve was filed as active; the % refers to the signal ratio). A digest of the protocol:
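In ME-180 cells bearing an HRE-bla construct, 17 h treatment with DMSO-dissolved compounds at 37C was followed by CCF4-AM loading to quantify reporter induction.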
For orientation: qHTS replaces the single test concentration by a dilution series.

Assay [4] in a line: qHTS assay to identify small molecule agonists of H2AX - cell viability counter screen (AID 1224847; calls by dose curve; note: nearly all actives have a fitted effect of over 30% in size; note: potency is the fitted concentration of half-maximal effect). A digest of the protocol:
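Cytotoxicity counter screen in wild-type CHO-K1 cells: a 3 hr compound treatment at 37C across 15 concentrations, followed by CellTiter-Glo luminescence to gauge viable cells.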

Assay [5] in a line: qHTS RealTime-Glo MT Cell Viability Assay in HepG2 cells - 24 hour (AID 1224867). Note: nearly all actives have a fitted effect of over 50% in size. In outline: (§1)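 Luminescence read-out: viable HepG2 cells reduce a prosubstrate to a NanoLuc substrate, giving a signal proportional to live cell number. Reads taken at 0, 8, 16, 24, 32 and 40 h of compound exposure at 37 C.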
The nature of assay [6]: qHTS RealTime-Glo MT Cell Viability Assay in HEK293 cells - 32 hour (AID 1224868). Note: nearly all actives have a fitted effect of over 50% in size. Note: potency is the fitted concentration of half-maximal effect. A digest of the protocol: (§2)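 Nonlytic real-time viability readout: viable cells convert prosubstrate to NanoLuc substrate, giving luminescence proportional to live cell number. HEK293, 600 cells/well, compound added after 5 h, continuous culture at 37 C.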
Assay [7] is described as follows: A CellTox Green Cytotoxicity Assay to monitor cytotoxicity in HEK293 cells - 0 hour (AID 1224869). Note: nearly all actives have a fitted effect of over 50% in size. A digest of the protocol:
(§3)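 Homogeneous no-lysis format: HEK293 cell suspension mixed with CellTox Green reagent, seeded, incubated 5 h at 37 C/5% CO2, then dosed by pintool with compound in DMSO.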

Assay [8] is described as follows: qHTS RealTime-Glo MT Cell Viability Assay in HepG2 cells - 40 hour (AID 1224870). Note: nearly all actives have a fitted effect of over 50% in size. Note: potency is the fitted concentration of half-maximal effect. A digest of the protocol: (§4)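 Real-time viability: cells seeded at 600 per well together with NanoLuc and cell-permeant prosubstrate, compounds added after 5 h incubation. Luminescence tracked at 0, 8, 16, 24, 32 and 40 h of exposure.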
The nature of assay [9]: A CellTox Green Cytotoxicity Assay to monitor cytotoxicity in HEK293 cells - 40 hour (AID 1224871). Note: nearly all actives have a fitted effect of over 45% in size. Note: potency is the fitted concentration of half-maximal effect. A digest of the protocol:
as §3

The nature of assay [10]: qHTS RealTime-Glo MT Cell Viability Assay in HEK293 cells - 16 hour (AID 1224872). In outline: as §2
A short description of assay [11]: qHTS RealTime-Glo MT Cell Viability Assay in HepG2 cells - 8 hour (AID 1224873). Note: nearly all actives have a fitted effect of over 55% in size. In outline: as §4
Assay [12] can be described thus: qHTS RealTime-Glo MT Cell Viability Assay in HEK293 cells - 40 hour (AID 1224874). Note: nearly all actives have a fitted effect of over 50% in size. Note: potency is the fitted concentration of half-maximal effect. Particulars: RealTime-Glo luminescence; max response: stronger effect = lower value. A digest of the protocol:
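Measured as luminescence from the same continuously cultured HEK293 wells at successive time points (0, 8, 16, 24, 32, 40 h) after compound addition. Reagent present from seeding; dosing at 5 h; incubation 37 C.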

A short description of assay [13]: A CellTox Green Cytotoxicity Assay to monitor cytotoxicity in HEK293 cells - 24 hour (AID 1224875). Note: nearly all actives have a fitted effect of over 45% in size. A digest of the protocol:
as §3

Assay [14] can be described thus: A CellTox Green Cytotoxicity Assay to monitor cytotoxicity in HepG2 cells - 16 hour (AID 1224876). Note: nearly all actives have a fitted effect of over 45% in size. In outline:
(§5)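 Fluorescent DNA-binding dye, 600 HepG2 cells/well, 5 h preincubation then compound in DMSO; same plates read at 0–40 h, 37 C.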

Assay [15] in a line: qHTS RealTime-Glo MT Cell Viability Assay in HepG2 cells - 32 hour (AID 1224877). Note: nearly all actives have a fitted effect of over 55% in size. In outline:
as §1

Assay [16] is described as follows: A CellTox Green Cytotoxicity Assay to monitor cytotoxicity in HepG2 cells - 24 hour (AID 1224878). Note: nearly all actives have a fitted effect of over 45% in size. In outline: as §5
Assay [17] can be described thus: A CellTox Green Cytotoxicity Assay to monitor cytotoxicity in HepG2 cells - 40 hour (AID 1224879). Note: nearly all actives have a fitted effect of over 40% in size. Note: potency is the fitted concentration of half-maximal effect. A digest of the protocol:
as §5

The nature of assay [18]: qHTS assay to identify small molecule antagonists of the estrogen related receptor (ERR) signaling pathway from Tox21 library (AID 1224848). Note: nearly all actives have a fitted effect of over 50% in size. Note: potency is the fitted concentration of half-maximal effect. In outline: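 Luciferase luminescence (ONE-Glo, 30 min room temperature) was the read-out. Cells of the NTP-supplied ERR line, 2,000 per well, were given 6 h at 37 C before compound addition in DMSO and 18 h exposure at 37 C.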
The nature of assay [19]: qHTS assay to identify small molecule agonists of the estrogen related receptor (ERR) signaling pathway from Tox21 library (AID 1224849; calls by dose curve; note: nearly all actives have a fitted effect of over 15% in size). The settings on record: ERR reporter cell line, ONE-Glo luciferase, 18 h; at 92.4 µM (top of the series) unless noted. A digest of the protocol:
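Reporter cells (ERR, NTP source) treated with Tox21 10K compounds 18 h, 37 C. Readout: ONE-Glo luminescence, 30 min RT.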

Where “and” joins values, the source holds several entries; their conditions need not be identical. Equal values may be shown once. Results filed as inconclusive are left out. More than one record can exist for a structure, and the calls need not agree. Calls of active or inactive are those of the source. Unless noted, calls come from the whole dose curve; as a rule, active = well fitted curve in the direction sought with a large enough effect in the repeat runs; inconclusive = weak or mixed curves; inactive = no such curve, though single readings can be large; an effect the other way counts as inactive or inconclusive.
% is set by controls: 0 for no effect and ±100 for the full control effect.

`Nc1nc(N)nc(N)n1`: the Potency entry in assay [1], in assay [2], in assay [4], in assay [5], in assay [6] and in assay [7] was “inactive” throughout. Moreover, the Potency result in assay [8], in assay [9], in [10], in assay [11], in assay [13] and in assay [14] was “inactive” in each case. For the same compound, the Potency entry in assay [15], in assay [16] and in assay [17] was “inactive” in each case. The compound was called inactive in [3]. Further, the max response in assay [12] is 14.5% (inactive).
With `NCCCNCCCN`, the Potency result in [1], in [2], in assay [4], in assay [5], in assay [6] and in assay [7] was “inactive” throughout. The Potency result in [11], in assay [14], in assay [15], in assay [16] and in assay [17] was “inactive” in each case. Besides, the outcome in assay [3] was inactive. In assay [9], the Potency was 62.6 µM (active). In addition, the max response in [12] is -7.03% (inactive).
On to `CC(=O)CCC(C)=O`, for which the Potency entry in [1], in assay [2], in [4], in assay [5], in assay [6] and in [7] was “inactive” throughout. In addition, the Potency result in assay [8], in assay [9], in assay [10], in [11], in assay [13] and in [14] was “inactive” each time. The Potency entry in [15], in assay [16] and in [17] was “inactive” throughout. Besides, the outcome in assay [3] was inactive. For the same compound, in [12], the max response is 11.7% (inactive).
With `CCn1cc[n+](C)c1`, the Potency entry in assay [1], in assay [2], in assay [5], in assay [7], in [9] and in assay [10] was “inactive” throughout. The Potency entry in [13], in [14], in assay [15] and in assay [16] was “inactive” in each case. In addition, the outcome in assay [3] was inactive. In addition, the Potency result is “inactive and 102 µM (active)” in [4]; “inactive and 1.75 µM (active)” in assay [6]; “inactive and 44 µM (active)” in assay [8]; 1.56 µM (active) in assay [12]; “inactive and 55.5 µM (active)” in assay [17]. Moreover, in assay [12], the max response is 0.829% (inactive) [middle of 11 runs].
With `COC(=O)C(Cl)C(=O)OC`, the Potency entry in assay [1], in assay [2], in assay [4], in assay [5], in [6] and in assay [7] was “inactive” each time. Further, the Potency entry in [8], in assay [9], in assay [10], in [11], in [13] and in assay [14] was “inactive” each time. For the same compound, the Potency result in [15], in assay [16] and in assay [17] was “inactive” each time. Further, the compound was called inactive in assay [3]. Also, in [12], the max response is -20.1% (inactive).
Turning to `[O-][Cl+]O`, the Potency result in assay [1], in assay [2], in assay [4], in assay [18], in assay [5] and in [6] was “inactive” in each case. Moreover, the Potency entry in assay [7], in assay [8], in assay [10], in assay [11], in assay [13] and in assay [14] was “inactive” in each case. Also, the Potency result in assay [15], in assay [16] and in [17] was “inactive” each time. In assay [3], the outcome was inactive. For the same compound, the activity change, positive = activation in [19] is 8.47% (inactive). Further, the max response in [12] was 2.38% (inactive).
For the compound `O=[Se]=O`, the Potency result in [1], in assay [2], in assay [4], in assay [5], in assay [7] and in [13] was “inactive” throughout. Besides, the Potency entry in assay [14] and in [16] was “inactive” throughout. In assay [3], the compound was classed as inactive. Also, the Potency in assay [18] was 30.4 µM (active); in [6] it was 17.3 µM (active); in assay [9], 24.4 µM (active); in [12], 17.3 µM (active); in assay [17], 19.4 µM (active). In addition, in assay [19], the activity change, positive = activation is -51.4% [at 42.5 µM] (inactive).
On to `C=CCCl`, for which the Potency result in assay [1], in assay [2], in [4], in assay [5], in assay [6] and in assay [7] was “inactive” in each case. Also, the Potency result in [8], in [9], in [11], in [13], in [14] and in [15] was “inactive” each time. For the same compound, the Potency entry in assay [16] and in assay [17] was “inactive” throughout. For the same compound, in assay [3], the call was inactive. Besides, the max response in assay [12] was -3.44% (inactive).
